Experiment [1] addresses N-terminal Xaa-Pro-Lys N-methyltransferase 1 (Homo sapiens) (UniProt Q9BV86). As to the kind of experiment: Confirmatory qHTS for Inhibitors of N-terminal methyltransferase 1 (NTMT1): MTaseGlo Assay (AID 1645874). Note: nearly all actives have a fitted effect of over 65% in size. Note: potency is the fitted concentration of half-maximal effect. A digest of the protocol: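 Preincubation of NTMT1 (125 nM) plus SAM (100 uM) with test compounds lasted 15 min; methylation of 1 uM SPKRIA then proceeded 30 min in the dark at room temperature. Luciferase signal reported SAH produced.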

Experiment [2] deals with Rap guanine nucleotide exchange factor 3 (Homo sapiens) (UniProt O95398). As to the kind of experiment: Confirmatory qHTS for agonist of cAMP-regulated guanine nucleotide exchange factor 3 (EPAC1) (AID 1645881;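 note: EPAC1 catalysed release of BODIPY-GDP from Rap1B seen as fluorescence loss; nearly all actives have a fitted effect of over 75% in size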). (In general: In qHTS, concentration-response curves come from the screen itself.)
Rap guanine nucleotide exchange factor 3 (Homo sapiens), sequence (O95398 whole entry, looked up): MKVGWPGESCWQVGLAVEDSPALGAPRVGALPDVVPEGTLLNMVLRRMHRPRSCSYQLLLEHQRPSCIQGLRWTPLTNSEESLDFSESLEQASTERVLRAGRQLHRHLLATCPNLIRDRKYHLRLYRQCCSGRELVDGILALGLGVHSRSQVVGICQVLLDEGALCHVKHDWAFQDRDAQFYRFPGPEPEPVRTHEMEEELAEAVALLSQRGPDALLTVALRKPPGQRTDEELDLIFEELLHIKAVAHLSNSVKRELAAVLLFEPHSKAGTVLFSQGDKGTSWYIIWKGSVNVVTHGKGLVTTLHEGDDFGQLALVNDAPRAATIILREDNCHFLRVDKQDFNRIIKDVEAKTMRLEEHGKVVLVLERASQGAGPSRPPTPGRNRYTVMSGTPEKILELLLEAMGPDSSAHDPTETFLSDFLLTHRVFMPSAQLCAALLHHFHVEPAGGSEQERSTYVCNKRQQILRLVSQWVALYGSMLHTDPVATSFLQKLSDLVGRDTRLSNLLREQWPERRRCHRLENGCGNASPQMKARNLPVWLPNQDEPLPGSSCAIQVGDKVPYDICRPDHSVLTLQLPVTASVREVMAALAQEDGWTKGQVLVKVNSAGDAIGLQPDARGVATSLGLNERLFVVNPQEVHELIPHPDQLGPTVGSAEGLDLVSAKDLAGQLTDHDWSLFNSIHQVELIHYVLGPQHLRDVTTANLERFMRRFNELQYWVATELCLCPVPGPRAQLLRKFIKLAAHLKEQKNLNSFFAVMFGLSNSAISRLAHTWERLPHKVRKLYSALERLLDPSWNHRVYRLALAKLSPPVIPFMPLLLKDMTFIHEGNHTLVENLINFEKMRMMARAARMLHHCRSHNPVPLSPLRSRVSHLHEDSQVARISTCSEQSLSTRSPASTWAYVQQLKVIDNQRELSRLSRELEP
For experiment [3], the target named is Rap guanine nucleotide exchange factor 4 (Homo sapiens) (UniProt Q8WZA2). As to the kind of experiment: Confirmatory qHTS for agonist of cAMP-regulated guanine nucleotide exchange factor 4 (EPAC2) (AID 1645884).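 Note: nucleotide exchange releases bodipy-GDP from Rap1 and this lowers its fluorescence; nearly all actives have a fitted effect of over 65% in size.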
Rap guanine nucleotide exchange factor 4 (Homo sapiens), sequence (Q8WZA2 whole entry, looked up): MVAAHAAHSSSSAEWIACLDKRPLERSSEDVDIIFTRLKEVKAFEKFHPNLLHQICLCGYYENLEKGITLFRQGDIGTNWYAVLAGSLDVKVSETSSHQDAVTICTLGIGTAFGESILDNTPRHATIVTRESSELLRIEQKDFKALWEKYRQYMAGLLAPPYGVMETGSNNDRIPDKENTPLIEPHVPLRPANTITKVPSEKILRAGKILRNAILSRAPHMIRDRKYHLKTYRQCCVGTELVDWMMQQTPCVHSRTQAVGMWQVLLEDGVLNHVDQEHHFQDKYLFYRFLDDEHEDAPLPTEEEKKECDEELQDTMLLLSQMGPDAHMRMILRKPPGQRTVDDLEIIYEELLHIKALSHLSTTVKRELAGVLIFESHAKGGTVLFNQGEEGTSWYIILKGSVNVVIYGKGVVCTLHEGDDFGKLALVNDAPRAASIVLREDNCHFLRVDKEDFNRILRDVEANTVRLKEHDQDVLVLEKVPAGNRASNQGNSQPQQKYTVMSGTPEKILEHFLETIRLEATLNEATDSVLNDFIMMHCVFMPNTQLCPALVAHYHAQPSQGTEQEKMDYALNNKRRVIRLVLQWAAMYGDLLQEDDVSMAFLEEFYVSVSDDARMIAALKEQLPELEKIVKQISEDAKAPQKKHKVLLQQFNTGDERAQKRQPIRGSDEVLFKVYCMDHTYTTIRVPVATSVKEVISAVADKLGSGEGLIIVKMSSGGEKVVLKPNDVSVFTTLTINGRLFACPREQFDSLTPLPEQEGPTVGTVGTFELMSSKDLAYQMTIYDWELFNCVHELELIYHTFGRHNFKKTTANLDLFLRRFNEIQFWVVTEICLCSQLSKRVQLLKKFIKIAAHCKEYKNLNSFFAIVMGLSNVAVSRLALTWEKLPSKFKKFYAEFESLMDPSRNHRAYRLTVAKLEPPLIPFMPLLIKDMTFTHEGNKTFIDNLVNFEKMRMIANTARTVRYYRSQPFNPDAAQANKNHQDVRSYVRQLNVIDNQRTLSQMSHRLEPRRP
Experiment [4] has the same target. Description: Confirmatory qHTS for antagonist of cAMP-regulated guanine nucleotide exchange factor 4 (EPAC2) (AID 1645885). Note: nearly all actives have a fitted effect of over 25% in size.
Experiment [5] addresses Rap guanine nucleotide exchange factor 3 (Homo sapiens) (UniProt O95398). Description: Counterscreen qHTS for antagonist of cAMP-regulated guanine nucleotide exchange factor 3 (EPAC1) (AID 1645888).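 Note: fluorescence loss as bound BODIPY-GDP is released from Rap1B.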 The method, boiled down:
(§1)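 Rap1B-BODIPY-GDP 250 nM + GDP 50 uM; cpds 7-pt, final 9.74 nM–152 uM (activator mode) or from 7.32 nM upwards (inhibitor mode); RT; FI 480/540 nm at 5 and 30 min, then ± cAMP, reread.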
A general note: The purpose of a counterscreen is to sort out artefacts and off-target activity.

Experiment [6] shares this target. As to the kind of experiment: Counterscreen qHTS for agonist of cAMP-regulated guanine nucleotide exchange factor 3 (EPAC1) (AID 1645889). Note: nearly all actives have a fitted effect of over 40% in size. Note: potency is the fitted concentration of half-maximal effect. The method, boiled down:
as §1

For experiment [7], the target named is Glutathione peroxidase 1 (Homo sapiens) (UniProt P07203). Description: Primary qHTS Assay for Inhibitors of Recombinant Selenoprotein Glutathione Peroxidase 1 (GPX1) (AID 1845191). Note: nearly all actives have a fitted effect of over 65% in size. The method, boiled down: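 10 nM GPX1 + cpd, 30 min RT; start w/ 1 mM GSH, 0.5 mM cumene hydroperoxide, 0.5 mM NADPH, 100 nM GR, 0.01% BSA; buffer 50 mM Tris-HCl pH 7.5, 2 mM EDTA, 150 mM NaCl; Fl 340/450, 0 & 15 min.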
Glutathione peroxidase 1 (Homo sapiens), sequence (P07203 whole entry, looked up): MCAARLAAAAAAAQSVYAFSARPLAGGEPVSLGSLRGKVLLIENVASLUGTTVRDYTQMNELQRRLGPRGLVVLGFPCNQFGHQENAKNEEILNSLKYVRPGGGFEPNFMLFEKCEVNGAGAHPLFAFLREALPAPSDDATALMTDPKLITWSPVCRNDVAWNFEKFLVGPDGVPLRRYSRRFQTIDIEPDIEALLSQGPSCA

Experiment [8] is described as follows: qHTS for Inhibitors of Ubiquitin-specific Protease USP2a Using CHOP2 as the Reporter: K633 Counterscreen (AID 652168). Note: series mostly up to about 57 µM. The method, boiled down:
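Cell-free interference counterscreen without USP2a: compounds pinned into enzyme-free buffer (20 mM Tris pH 8, 2 mM beta-mercaptoethanol, 0.05% Chaps), then DiUb K48-4IQF substrate added (100 nM stock); fluorescence read kinetically, Ex 525/Em 598.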

Experiment [9] has as its target Ubiquitin carboxyl-terminal hydrolase 2 (Homo sapiens) (UniProt O75604). Description: qHTS for Inhibitors of Ubiquitin-specific Protease USP2a Using CHOP2 as the Reporter: K484 Substrate (AID 652173).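 Note: cleavage of internally quenched K48 di-ubiquitin substrate measured as rising fluorescence over time; potency is the fitted concentration of half-maximal effect; nearly all actives have a fitted effect of over 70% in size.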 The conditions noted are these: USP2 cleavage of DiUb K48 IQF substrate, fluorescence. The method, boiled down: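 USP2 (dispensed at 5 nM) was pinned with compounds, then DiUb K48 internally quenched fluorescent substrate (dispensed at 100 nM) was added. The buffer was 20 mM Tris pH 8, 2 mM beta-mercaptoethanol and 0.05% CHAPS. Cleavage was read kinetically as rising fluorescence, Ex 525/Em 598.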

The target in experiment [10] is Rap guanine nucleotide exchange factor 3 (Homo sapiens) (UniProt O95398). As to the kind of experiment: Confirmatory qHTS for antagonist of cAMP-regulated guanine nucleotide exchange factor 3 (EPAC1) (AID 1645880). Note: nearly all actives have a fitted effect of over 55% in size. The method, boiled down:
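Nucleotide exchange uses 100 nM EPAC1, 250 nM RAP1B-BODIPY-GDP and 50 uM GDP, with compounds in a concentration-titration series. After 5 min at room temperature, fluorescence (480 nm ex/540 nm em) is read every 5 min for 30 min. Data are normalized to control ATA and DMSO.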

Experiment [11] is described as follows: Primary qHTS for inhibitors of nuclear receptor binding SET domain protein 2 (NSD2) in an isogenic RCH-ACV NSD2 p.E1099K mutant (9B) (AID 1645876). Note: potency is the fitted concentration of half-maximal effect; nearly all actives have a fitted effect of over 70% in size.
A short description of experiment [12]: Primary qHTS for inhibitors of nuclear receptor binding SET domain protein 2 (NSD2) in an RCH-ACV wild type WT cells (2C) (AID 1645877). Note: potency is the fitted concentration of half-maximal effect; nearly all actives have a fitted effect of over 70% in size.

The values that follow come from PubChem BioAssay (NCATS).

Records with an inconclusive call do not appear. Activity calls are given as the source filed them. Calls come from the whole dose curve; as a rule, active = well fitted curve in the direction sought with a large enough effect; inconclusive = small, poorly fitted or top-dose-only effect, or another doubt; inactive = no such curve, though single readings can be large; an effect the other way counts as inactive or inconclusive.

N-terminal Xaa-Pro-Lys N-methyltransferase 1 (Homo sapiens), sequence (Q9BV86 whole entry, looked up): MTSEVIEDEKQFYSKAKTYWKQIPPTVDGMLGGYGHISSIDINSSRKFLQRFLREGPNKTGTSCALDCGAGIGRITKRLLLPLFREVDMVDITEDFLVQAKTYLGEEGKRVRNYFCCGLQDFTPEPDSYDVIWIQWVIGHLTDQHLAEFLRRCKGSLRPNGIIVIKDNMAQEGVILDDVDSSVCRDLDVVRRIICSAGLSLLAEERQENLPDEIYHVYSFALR
Ubiquitin carboxyl-terminal hydrolase 2 (Homo sapiens), sequence (O75604 whole entry, looked up): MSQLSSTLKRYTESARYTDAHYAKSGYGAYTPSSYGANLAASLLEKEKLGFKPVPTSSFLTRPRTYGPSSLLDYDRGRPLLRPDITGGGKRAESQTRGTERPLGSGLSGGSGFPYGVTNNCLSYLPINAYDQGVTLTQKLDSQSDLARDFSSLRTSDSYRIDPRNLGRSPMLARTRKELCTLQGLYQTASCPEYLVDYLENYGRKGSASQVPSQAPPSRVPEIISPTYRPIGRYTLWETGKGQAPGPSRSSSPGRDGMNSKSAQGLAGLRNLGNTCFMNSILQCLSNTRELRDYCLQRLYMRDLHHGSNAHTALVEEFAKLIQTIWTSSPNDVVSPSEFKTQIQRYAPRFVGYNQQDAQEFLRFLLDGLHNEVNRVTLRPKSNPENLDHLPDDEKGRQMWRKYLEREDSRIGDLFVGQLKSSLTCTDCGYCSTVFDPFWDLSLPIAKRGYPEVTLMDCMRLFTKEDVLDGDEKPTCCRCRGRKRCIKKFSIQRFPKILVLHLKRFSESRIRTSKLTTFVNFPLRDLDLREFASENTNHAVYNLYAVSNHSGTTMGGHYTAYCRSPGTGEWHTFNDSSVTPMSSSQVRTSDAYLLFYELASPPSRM

In the case of `COC(=O)c1ccc(NC(=O)CSc2nc3ccc(OC)cc3[nH]2)cc1`, the Potency result in experiment [1] is “inactive”.
For `CC(NC(=O)c1sc2ncccc2c1-n1cccc1)c1ccccc1` (stereo not drawn), the Potency in [1] was 28.2 µM (active). The Potency entry in experiment [2], in [3], in experiment [4] and in [5] was “inactive” in each case.
Turning to `COc1cc(-c2nc3ccc(Cl)cn3c2Nc2ccc3c(c2)OCO3)ccc1O`, the Potency in experiment [1] is 5.15 µM (active).
Still for that read-out and setting: the same measure for `CC(C)CCNc1ncnc2c1cnn2-c1cccc(Cl)c1`: 14.1 µM (active); for `Oc1cccc(Nc2nc(-c3ccccc3)nc3ccccc23)c1`: 15.8 µM (active); for `O=S(=O)(c1cccc(Cl)c1)n1c(/C=C/c2ccccc2Cl)nc2ccccc21`: 6.76 µM (active).
Turning to `COc1cc2nc(N3CCCC3)nc(NC3CC3)c2cc1OC`, in [1], the Potency was 38.8 µM (active).
Turning to `Cc1cccc(C(=O)Nc2sc3c(c2C(=O)O)CCCC3)c1`, the Potency in experiment [1] is 35.5 µM (active). Also, the Potency result in experiment [2], in [3], in experiment [4], in experiment [5] and in experiment [6] was “inactive” each time.
With `COc1ccc(C(=O)CSc2nc(C)cc(C)c2C(=O)Nc2ccccc2C)cc1`, the Potency result in experiment [1] was “inactive”.
On to `COc1c/c(=C2\C=c3ccccc3=N2)[nH]/c1=C/c1[nH]c(C)cc1C`, for which, in experiment [1], the Potency was 35 µM (active). Moreover, the Potency result in experiment [7] was “inactive”.
For `Clc1cccc(-c2nc3ccccn3c2Nc2ccc3c(c2)OCCO3)c1`, the Potency in experiment [1] is 4.09 µM (active).
`COc1cc2c(NC3CCN(C(C)C)CC3)nc(N3CCCN(CC4CCCCC4)CC3)nc2cc1OCCCN1CCCCC1`: the Potency in [1] was 43.5 µM (active).
The same measure, in the same setting: the same measure for `CCCOc1ccccc1C(=O)Nc1nc2c(s1)CCCC2`: “inactive”.
For `Cc1cc(F)ccc1S(=O)(=O)Nc1cnccc1C(=O)Nc1nc(-c2ccccc2)cs1`, in experiment [8], the outcome was inactive. The Potency is 0.968 µM (active) in experiment [9] and 21.8 µM (active) in experiment [1].
`Cc1cc(C)n2c(Nc3c(C)cccc3C)c(-c3ccsc3)nc2n1`: the Potency result in experiment [1] is “inactive”.
On the same count and under the same terms, to `COc1cc2c(NC3CCN(C(C)C)CC3)nc(N3CCCN(C4CCCCC4)CC3)nc2cc1OCCCN1CCCCC1` belongs 34.5 µM (active).
Turning to `Cc1cccc(NC(=O)c2sc3nc(-c4cc5ccc(O)cc5oc4=O)[nH]c(=O)c3c2C)c1`, the Potency in experiment [1] is 6.02 µM (active); in experiment [6], 50.1 µM (active). The Potency result in experiment [10] and in [5] was “inactive” in each case.
Turning to `O=C(Nc1nc2c(s1)CCCC2)c1ccccc1F`, in [1], the Potency is 39.8 µM (active).
On to `COc1cc2c(NC3CCN(C(C)C)CC3)nc(N3CCCCC3)nc2cc1OCCCN1CCCCC1`, for which the Potency in [1] was 38.8 µM (active).
Consider `c1csc(-c2nc3ccccn3c2Nc2ccc3c(c2)OCCO3)c1`, for which, in experiment [1], the Potency is 6.49 µM (active).
Consider `COc1cc2nc(N3CCCCC3)nc(NC3CC3)c2cc1OC`, for which the Potency in experiment [1] is 34.5 µM (active).
On the same count and under the same terms, the same measure for `N#CNC(=O)c1ccc(-n2cccc2/C=C2\NC(=O)N(CC(=O)Nc3ccc(F)cc3)C2=O)cc1`: 7.58 µM (active).
For `O=c1cc(-c2ccccc2)oc2ccc(O)cc12`, the figures for the Potency in [1] and in experiment [11] were 20 µM (active) and 18.4 µM (active), respectively. In addition, in experiment [7], the Potency result is “inactive”.
For the compound `COc1cccc(-c2n[nH]c3c2C(c2cccc(O)c2)N(C)C3=O)c1` (stereo not drawn), the Potency in experiment [1] is 44.7 µM (active).
The same measure, in the same setting: to `Cc1ccc(C)n1-c1cccc(C(=O)O)c1` belongs 6.02 µM (active); to `CNc1sc(-c2cccc3ccccc23)nc1C#N`, “inactive”.
The same measure, in the same setting: the same measure for `COc1cc2c(NC3CCN(C(C)C)CC3)nc(N3CCCN(CC4CCCCC4)CC3)nc2cc1OCCCN1CCCC1`: 34.5 µM (active); for `COc1ccc(C(=O)Nc2onc3c2CCCC3)cc1`: “inactive”; for `Cc1cccc2nc(-c3ccc(Cl)s3)c(Nc3ccc4c(c3)OCCO4)n12`: 3.25 µM (active).
As for `CCOc1ccc(/C=C/c2nc3ccccc3n2S(=O)(=O)c2cccc(Cl)c2)cc1`, the Potency in experiment [1] is 12 µM (active).
The same measure, in the same setting: the same measure for `COCCCNC(=O)CSc1c2c(nc3ccc(Cl)cc13)CCCC2`: “inactive”; for `Clc1ccc(-c2noc3ncnc(NC4CCCCC4)c23)cc1`: 15.8 µM (active).
Consider `O=C(Nc1noc2ccccc12)c1c(F)cccc1F`, for which the Potency entry in experiment [1] was “inactive”.
The same measure, in the same setting: to `COc1ccc(Nc2ncnc3sc4c(c23)CCCC4)cc1` belongs 15.8 µM (active).
For `O=C1N=C(O)S/C1=C\c1ccc2nccnc2c1`, the Potency was 18.4 µM (active) in experiment [11] and 20.6 µM (active) in experiment [12].
